Assay results from PubChem BioAssay AID1159580 (chemical genetic matrix, 2015).
Screen size: about 5,500 compounds; about 2,000 (36%) were called active. Another 18% or so got no clear call; they are omitted. Cut-off read from the data, not from the text of the source: active = normalized growth mostly below about 0.91 (no sharp cut-off); inconclusive = no clear call, values can overlap the other calls; inactive = mostly above about 0.92. The list shows a part of the results.

Assay: chemical genetic growth profiling, strain panel (AID 1159580);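 note: tested at 20 µM; growth read once vehicle control cultures reached saturation at 30 °C; 1 = growth at the plate median or of vehicle wells; lower values mean less growth of the strain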
Conditions: growth OD

Measured: normalized growth

NC(=O)NCC(N)C(=O)O (stereo not drawn)
inactive: S. cerevisiae deletion strains, locus YBR021W, strain FUR4, hits give low values 1.06 | S. cerevisiae deletion strains, locus YBR229C, strain ROT2, hits give low values 1.01 | S. cerevisiae deletion strains, locus YCL029C, strain bik1, hits give low values 0.988 | S. cerevisiae deletion strains, locus YDL035C, strain GPR1, hits give low values 1.04 | S. cerevisiae deletion strains, locus YDL074C, strain BRE1, hits give low values 1.03 | S. cerevisiae deletion strains, locus YDL101C, strain DUN1, hits give low values 1.02 | S. cerevisiae deletion strains, locus YDL134C, strain PPH21, hits give low values 1.03 | S. cerevisiae deletion strains, locus YDL185W, strain tfp1, hits give low values 0.989 | S. cerevisiae deletion strains, locus YDL192W, strain arf1, hits give low values 1 | S. cerevisiae deletion strains, locus YDR101C, strain arx1, hits give low values 0.975 | S. cerevisiae deletion strains, locus YDR162C, strain NBP2, hits give low values 1.04 | S. cerevisiae deletion strains, locus YDR318W, strain mcm21, hits give low values 0.999 | S. cerevisiae deletion strains, locus YDR388W, hits give low values 0.983 | S. cerevisiae deletion strains, locus YDR502C, strain sam2, hits give low values 0.984 | S. cerevisiae deletion strains, locus YEL061C, strain CIN8, hits give low values 1.01 | S. cerevisiae deletion strains, locus YER110C, hits give low values 0.978 | S. cerevisiae deletion strains, locus YER155C, strain BEM2, hits give low values 1.01 | S. cerevisiae deletion strains, locus YER167W, strain BCK2, hits give low values 1.02 | S. cerevisiae deletion strains, locus YGL078C, strain dbp3, hits give low values 0.995 | S. cerevisiae deletion strains, locus YGL086W, strain mad1, hits give low values 0.994 | S. cerevisiae deletion strains, locus YGL248W, strain PDE1, hits give low values 1.02 | S. cerevisiae deletion strains, locus YGR078C, strain PAC10, hits give low values 1.03 | S. cerevisiae deletion strains, locus YGR135W, strain pre9, hits give low values 0.995 | S. cerevisiae deletion strains, locus YGR252W, strain gcn5, hits give low values 0.987 | S. cerevisiae deletion strains, locus YHR030C, strain SLT2, hits give low values 1.01 | S. cerevisiae deletion strains, locus YHR079C, strain IRE1 (second series), hits give low values 0.983 | S. cerevisiae deletion strains, locus YHR094C, strain hxt1, hits give low values 0.975 | S. cerevisiae deletion strains, locus YHR129C, strain ARP1, hits give low values 1.02 | S. cerevisiae deletion strains, locus YHR200W, strain rpn10, hits give low values 0.986 | S. cerevisiae deletion strains, locus YIL066C, strain RNR3, hits give low values 1.03 | S. cerevisiae deletion strains, locus YIL073C, strain SPO22, hits give low values 1 | S. cerevisiae deletion strains, locus YIL125W, strain kgd1, hits give low values 0.991 | S. cerevisiae deletion strains, locus YIR030C, strain dcg1, hits give low values 0.996 | S. cerevisiae deletion strains, locus YJL095W, strain BCK1, hits give low values 1.03 | S. cerevisiae deletion strains, locus YJL134W, strain LCB3, hits give low values 1.01 | S. cerevisiae deletion strains, locus YJL168C, strain set2, hits give low values 0.989 | S. cerevisiae deletion strains, locus YJL187C, strain SWE1 (second series), hits give low values 1.02 | S. cerevisiae deletion strains, locus YJR043C, strain POL32, hits give low values 1.04 | S. cerevisiae deletion strains, locus YJR075W, strain HOC1, hits give low values 1.02 | S. cerevisiae deletion strains, locus YKL009W, strain mrt4, hits give low values 1 | S. cerevisiae deletion strains, locus YKL068W, hits give low values 0.997 | S. cerevisiae deletion strains, locus YKL085W, strain MDH1 (second series), hits give low values 1.01 | S. cerevisiae deletion strains, locus YKL085W, strain MDH1, hits give low values 1.01 | S. cerevisiae deletion strains, locus YKL190W, strain CNB1, hits give low values 1.01 | S. cerevisiae deletion strains, locus YKR001C, strain vps1, hits give low values 0.989 | S. cerevisiae deletion strains, locus YLR039C, strain RIC1, hits give low values 1.08 | S. cerevisiae deletion strains, locus YLR058C, strain SHM2, hits give low values 1.02 | S. cerevisiae deletion strains, locus YLR102C, strain apc9, hits give low values 0.987 | S. cerevisiae deletion strains, locus YLR262C, strain YPT6, hits give low values 1.1 | S. cerevisiae deletion strains, locus YLR268W, strain sec22, hits give low values 0.983 | S. cerevisiae deletion strains, locus YLR330W, strain CHS5, hits give low values 1.01 | S. cerevisiae deletion strains, locus YLR342W, strain FKS1 (second series), hits give low values 1.03 | S. cerevisiae deletion strains, locus YLR371W, strain rom2, hits give low values 0.981 | S. cerevisiae deletion strains, locus YLR418C, strain cdc73, hits give low values 0.982 | S. cerevisiae deletion strains, locus YML016C, strain PPZ1, hits give low values 1.01 | S. cerevisiae deletion strains, locus YML032C, strain rad52, hits give low values 0.995 | S. cerevisiae deletion strains, locus YML124C, strain tub3, hits give low values 0.981 | S. cerevisiae deletion strains, locus YMR078C, strain ctf18, hits give low values 0.971 | S. cerevisiae deletion strains, locus YMR223W, strain ubp8, hits give low values 0.99 | S. cerevisiae deletion strains, locus YMR307W, strain GAS1, hits give low values 1.14 | S. cerevisiae deletion strains, locus YNL067W, strain RPL9B, hits give low values 1.01 | S. cerevisiae deletion strains, locus YNL153C, strain GIM3, hits give low values 1.01 | S. cerevisiae deletion strains, locus YNL233W, strain BNI4, hits give low values 1.03 | S. cerevisiae deletion strains, locus YNL250W, strain rad50, hits give low values 1.01 | S. cerevisiae deletion strains, locus YNL271C, strain bni1, hits give low values 0.982 | S. cerevisiae deletion strains, locus YNL298W, strain CLA4, hits give low values 0.994 | S. cerevisiae deletion strains, locus YNL307C, strain MCK1, hits give low values 0.991 | S. cerevisiae deletion strains, locus YNL322C, strain KRE1, hits give low values 1.01 | S. cerevisiae deletion strains, locus YNR052C, strain pop2, hits give low values 0.991 | S. cerevisiae deletion strains, locus YOL012C, strain htz1 0.762 | S. cerevisiae deletion strains, locus YOL147C, strain pex11, hits give low values 0.985 | S. cerevisiae deletion strains, locus YOR061W, strain CKA2, hits give low values 1.02 | S. cerevisiae deletion strains, locus YOR069W, strain VPS5, hits give low values 1.01 | S. cerevisiae deletion strains, locus YOR136W, strain idh2, hits give low values 0.985 | S. cerevisiae deletion strains, locus YOR144C, strain elg1, hits give low values 0.984 | S. cerevisiae deletion strains, locus YOR184W, strain ser1, hits give low values 0.989 | S. cerevisiae deletion strains, locus YOR316C, strain cot1, hits give low values 0.983 | S. cerevisiae deletion strains, locus YPR119W, strain clb2, hits give low values 0.987 | S. cerevisiae deletion strains, locus YPR141C, strain kar3, hits give low values 0.995 | S. cerevisiae deletion strains, locus YPR163C, strain tif3, hits give low values 0.985 | S. cerevisiae deletion strains, locus YPR167C, strain met16, hits give low values 0.989 | S. cerevisiae deletion strains, strain wtn01, hits give low values 0.989 | S. cerevisiae strains, strain wild type, hits give low values 1.02
